Source: PubChem
Only some compounds are listed: those with a hit (about 7.4% of all), similar ones and a draw of the others.
SMN2 splice enh = SMN2 splice variant enhancement; HEK293 SMN2-luciferase splicing reporter, luminescence, 30-36 h; Potency, µM (highest dose often 46.1 µM), for inactives: top-dose activity change, positive = activation, hits mostly activators; 2.8% of 210,000 active; AID 1458; also: % of control where 0% means no effect; nearly all actives have a fitted effect of over 55% in size
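HEK293 cells carry an SMN2 minigene-luciferase reporter in which exon 7 inclusion puts luciferase in frame. Cells were seeded at 2000 cells/well, attached for 10-12 hours, then exposed to compounds for 30-36 hours at 37C before ONE-Glo luminescence.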
ELG1 genotoxic = inducers of genotoxicity in HEK293T ELG1-luciferase cells. HEK293T ELG1-luciferase reporter, luminescence, 16 h. Potency, µM (highest dose often 46 µM), for the others: at the top dose activity change, positive = activation, hits mostly activators. 1.3% of 330,000 active. AID 504466; also: % of control where 0% means no effect; nearly all actives have a fitted effect of over 60% in size
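Genotoxicity was scored as increased ELG1-luciferase reporter signal, measured by ONE-Glo luminescence (30 min, room temperature). Compound or vehicle exposure of the HEK293T reporter cells lasted 16 hr at 37°C.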
Rab9 prom act = activates the Rab9 promoter | Huh7 Rab9 promoter-luciferase reporter, luminescence, 24 h | Potency, µM (doses to about 9.22 µM), without a hit: top-dose activation, negative = inhibition, hits mostly activators | 2.8% of 320,000 active | AID 485297; also: % of control where 0% means no effect; nearly all actives have a fitted effect of over 60% in size
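Quantitative HTS format; Huh7 Rab9-luciferase reporter cells (1500/well) receive compound 2 h post-plating, incubate 24 h at 37 °C, then get luciferase reagent for 10 min before luminescence reading.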
NPC1 prom act = activators of NPC1 promoter; Huh7 NPC1 promoter luciferase reporter, 24 h; Potency, µM (series often up to 9.22 µM), inactives show at the top dose activation, hits mostly activators; 2.4% of 320,000 active; also: % of control where 0% means no effect; nearly all actives have a fitted effect of over 60% in size
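Huh7 cells stably carrying NPC1 promoter–luciferase, plated in Opti-MEM with 10% FBS for 2 h, were exposed to compound in DMSO for 24 h at 37 °C; luciferase reagent was added for 10 min and luminescence read.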
FLuc counter = inhibits or activates purified firefly luciferase, miR-21 counter-screen; Potency, µM (top dose mostly 57.5 µM), without a hit: at the top dose activity change, negative = inhibition, usual class: inhibitors; AID 588342; 6.9% of 360,000 active; purified FLuc, Km substrates, luminescence inhibition; P08659;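 also: plate controls were vehicle for no effect and reference inhibitor for full effect; nearly all actives have a fitted effect of over 55% in size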
Target sequence (P08659 whole entry, looked up): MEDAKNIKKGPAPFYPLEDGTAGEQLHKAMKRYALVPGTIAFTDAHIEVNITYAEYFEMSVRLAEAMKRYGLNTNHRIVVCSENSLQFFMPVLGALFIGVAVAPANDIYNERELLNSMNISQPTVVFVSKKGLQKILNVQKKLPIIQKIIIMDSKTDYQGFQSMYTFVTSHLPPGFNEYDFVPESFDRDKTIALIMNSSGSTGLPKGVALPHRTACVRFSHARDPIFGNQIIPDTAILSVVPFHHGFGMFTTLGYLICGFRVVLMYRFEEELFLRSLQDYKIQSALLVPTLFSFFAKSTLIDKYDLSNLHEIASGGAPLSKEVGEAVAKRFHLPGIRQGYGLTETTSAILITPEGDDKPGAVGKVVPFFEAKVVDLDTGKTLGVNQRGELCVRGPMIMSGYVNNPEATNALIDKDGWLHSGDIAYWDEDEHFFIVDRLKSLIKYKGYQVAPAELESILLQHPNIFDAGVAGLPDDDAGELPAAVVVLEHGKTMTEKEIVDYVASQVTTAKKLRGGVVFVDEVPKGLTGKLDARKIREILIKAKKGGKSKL
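Purified P. pyralis luciferase, 10 nM final, with Km-level 10 uM D-luciferin and 10 uM ATP in 50 mM Tris acetate pH 7.5, 10 mM Mg acetate, 0.01% Tween-20, 0.05% BSA; 6-point qHTS titration about 60 µM downward; luminescence read.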
Numbers without * were called inactive; ? = inconclusive; · = no result shown; [ ] = remark or other dose. Calls follow the shape of the dose curve; as a rule, active = well fitted curve in the direction sought with a large enough effect; inconclusive = small, poorly fitted or top-dose-only effect, or another doubt; inactive = no such curve, though single readings can be large; an effect the other way counts as inactive or inconclusive. Potency is read from the fitted curve at half-maximal effect.

SMILES | SMN2 splice enh | ELG1 genotoxic | Rab9 prom act | NPC1 prom act | FLuc counter
CC(=O)Nc1nc2cc(N)ccc2s1 | · | 6% | 15% | 11% | 0%
O=C(N/N=C/c1cc(Br)ccc1O)c1cccc(N2CCCC2=O)c1 | -90% | ? | -30% | -24% | 17µM*
CCC(O)C1CCN(C(=O)c2cc(COc3ccc(F)cc3F)on2)CC1 (stereo not drawn) | · | 2% | 0% | -4% | 3%
COC(=O)c1cc2oc3ccccc3c2n1Cc1nc(-c2cccc(Cl)c2)oc1C | · | · | · | · | -2%
Cc1c(CNCC(C)c2ccccc2)c(C(=O)O)c(C)n1Cc1ccccc1 (stereo not drawn) | · | 1% | -5% | -1% | 3%
COc1ccc(NC(=O)Cc2c(F)cccc2Cl)cc1 | ? | ? | 22% | 20% | ?
CSc1cccc(NC(=O)Nc2ccccc2OCc2cc(=O)n3cc(C)ccc3n2)c1 | · | · | · | · | 3µM*
COc1ccc(Cn2c(-c3ccc(Br)cc3)c[n+]3ccccc23)cc1 | 11µM* | 17% | 9% | 1% | 11µM*
CN(C)/C=C/C(=O)c1ccc(-c2ccc(Cl)cc2Cl)o1 | ? | ? | 4.5µM* | ? | 9.5µM*
O=C(O)[C@H]1CCCC[C@@H]1C(=O)Nc1nc2ccccc2[nH]1 | -6%[9.22 µM] | · | · | · | ·
Oc1c(/C=N/Nc2cccc3cccnc23)ccc2ccccc12 | 11µM* | ? | 3.2µM* | ? | ?
COc1ccc(-c2cc(-c3ccccc3)c(C#N)c(S(C)=O)n2)cc1 (stereo not drawn) | -26% | -4% | -19% | -4% | 0%
CC(=O)OCC1OC(n2c(Br)nc3c(=O)[nH]c(N)nc32)C(OC(C)=O)C1OC(C)=O (stereo not drawn) | -2% | · | · | · | ·
O=C(Cc1ccccc1)N1CCc2ccccc21 | -14% | ? | 12% | 8% | -16%
Cc1cc(C=C2C(=O)c3ccccc3C2=O)c(C)n1-c1ccc(C(=O)O)cc1 | · | 7% | -2% | 2% | 19µM*
COc1ccc(NC(=S)N2CCC(c3ccccc3)C2)cc1 (stereo not drawn) | · | 9.2µM* | 2µM* | 2.5µM* | 6.7µM*
Cc1ccc(O)c(C(=O)CC(=O)c2ccc(Cl)cc2)c1 | · | ? | ? | 15% | 24µM*
CC1(C)Oc2ccc(NC(=O)C3COc4ccccc4O3)cc2O1 (stereo not drawn) | -23% | ? | 0.5µM* | 1.6µM* | 1.9µM*
Cc1csc(=O)n1CC(=O)OCC(=O)NCc1ccc(F)cc1 | · | 1% | 2% | -3% | 0%
C=C(C(C)=O)C(O)c1ccc(C(F)(F)F)cc1 (stereo not drawn) | 0% | · | · | · | ·
Cc1cccc(CNC(=O)c2ccc3nc(Cc4ccccc4F)oc3c2)n1 | · | ? | 3.5µM* | 3.5µM* | 27µM*
CC(=O)Nc1ccccc1C(=O)C(=O)Nc1ccc(Cl)cc1 | 22µM* | ? | 2.5µM* | 2.2µM* | -19%
Cc1ccc(OCC(=O)Nc2ccc(F)cc2)cc1 | 19% | ? | -5% | -1% | 15µM*
Cc1cccc(N2CCN(C(=O)CN3CCSc4ccccc43)CC2C)c1 (stereo not drawn) | · | · | · | · | -9%
CCn1c(C(=O)N2CCC(C(=O)N3CCN(c4ccc(OC)cc4)CC3)CC2)cc2sccc21 | -43% | · | · | · | -12%
SMILES | SMN2 splice enh | ELG1 genotoxic | Rab9 prom act | NPC1 prom act | FLuc counter
Cc1ccnc(NC(=O)c2ccc([N+](=O)[O-])s2)c1 | · | ? | 3.5µM* | 3.2µM* | 13µM*
COCc1cc(=O)n2[nH]c(C(C)(C)C)cc2n1 | · | 0% | 3% | 1% | -5%
O=C1C(C=Nc2ccccc2)=C(O)c2ccccc21 | 16µM* | ? | 1.6µM* | 3.2µM* | 0.54µM*
O=c1c(C=NCc2cccnc2)c(C(F)(F)F)[nH]n1-c1nc2ccccc2s1 | · | -6% | 1% | -2% | 2%
CC(=O)c1ccc(OCc2cc(C(=O)N3CCC(c4ccncc4)CC3)no2)cc1 | · | 9% | -16% | -14% | 0%
COC(=O)c1cccc(NC(=O)c2cc3sccc3n2C)c1 | 11µM* | ? | 1.8µM* | 1.3µM* | 15µM*
Cc1cc(C)cc(NC(=O)CC(C)n2nc(C)cc2C)c1 (stereo not drawn) | · | · | · | · | -7%
